This note sets out measurements from PubChem BioAssay (EPA / NIEHS).

Structures are written as SMILES. Inconclusive results are not listed. Calls of active or inactive are those of the source. The calls were made as follows, unless noted: active = hit-call score of the fitted dose curve at least 0.9, where 1 is the maximum; inactive = score below 0.9.

The nature of test [1]: ATG_CRE_CIS: Attagene CIS-FACTORIAL HepG2 Assay for human cAMP Responsive Element (CRE) binding protein 3 (AID 2282926). The conditions noted are these: HepG2 CRE cis-reporter, Attagene multiplexed mRNA; actives raise or lower the signal. The procedure, abridged: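 Induced reporter mRNA from a CRE cis element, measured in HepG2 among many multiplexed units at 24 h. Detection used RT-PCR plus capillary electrophoresis of fluorescent fragments; DMSO served as negative control.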

Test [2] is described as follows: ATG_CMV_CIS: Attagene CIS-FACTORIAL HepG2 Assay for human CMV (Internal Marker) (AID 2282928).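 Also: endpoint acts as a background internal control marker rather than a target.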 The conditions noted are these: HepG2 CMV promoter reporter, transcription factor profiling; actives raise or lower the signal. The method, boiled down: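 Readout: fluorescent reporter cDNA fragments separated by capillary electrophoresis after RT-PCR and HpaI cut. Cells: HepG2 carrying transfected cis-promoter reporter constructs, dosed 24 h. Endpoint serves as background internal-marker control, fit bidirectionally versus DMSO.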

The target in test [3] is Aryl hydrocarbon receptor (Homo sapiens) (UniProt P35869). Briefly: ATG_Ahr_CIS: Attagene CIS-FACTORIAL HepG2 Assay for human Aryl Hydrocarbon Receptor (Ahr) (AID 2282930). The conditions noted are these: HepG2 AhR cis-factorial reporter transcription; actives raise or lower the signal. The procedure, abridged:
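Read-out: reporter mRNA quantified by RT-PCR with fluorescent primer extension and capillary electrophoresis. Human HepG2 liver cells carried transfected cis-promoter reporter units and were exposed to chemical for 24 h; gain or loss fitted relative to DMSO.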

The nature of test [4]: ATG_AP_1_CIS: Attagene CIS-FACTORIAL HepG2 Assay for human Activator Protein 1 (AP-1) (AID 2282931). The conditions noted are these: HepG2 Attagene cis-factorial AP-1 reporter mRNA; actives raise or lower the signal. The method, boiled down:
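HepG2, transient cis-reporter transfection; 24 h; readout RT-PCR/CE fluorescence; DMSO baseline, gain and loss fitted.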

Test [5] is described as follows: ATG_BRE_CIS: Attagene CIS-FACTORIAL HepG2 Assay for human Bone Morphogenetic Protein (BMP) Response Element (BRE) (AID 2282933). The conditions noted are these: HepG2 BMP response element reporter, Attagene transcription factor profiling; actives raise or lower the signal. The procedure, abridged: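 Read-out: reporter mRNA induction quantified by RT-PCR and capillary electrophoresis after 24 h chemical exposure of transfected HepG2 cells. Endogenous factor activity on the BMP response element; gain or loss fitted against DMSO baseline.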

Test [6] has as its target Hepatocyte nuclear factor 3-beta (Homo sapiens) (UniProt Q9Y261). Briefly: ATG_FoxA2_CIS: Attagene CIS-FACTORIAL HepG2 Assay for human Forkhead box A2 (FOXA2) (AID 2282942). The conditions noted are these: HepG2 cis-reporter transcription factor activity, 24 h; actives raise or lower the signal. The method, boiled down: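 24 h dosing of HepG2 bearing cis-reporter constructs; mRNA readout by RT-PCR/CE fluorescence; bidirectional fit, DMSO baseline.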

Test [7] in a line: ATG_FoxO_CIS: Attagene CIS-FACTORIAL HepG2 Assay for human Forkhead box O (FoxO) (AID 2282943). The conditions noted are these: HepG2 Attagene cis-reporter, FoxO element, mRNA; actives raise or lower the signal. The method, boiled down:
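Read-out: fluorescence of 6-FAM-labelled reporter cDNA fragments resolved by capillary electrophoresis. Transiently transfected HepG2 cells were dosed for 24 h; activity fitted in both directions relative to DMSO controls.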

Test [8] in a line: ATG_GATA_CIS: Attagene CIS-FACTORIAL HepG2 Assay for human GATA Binding Protein (AID 2282944). Particulars: HepG2 GATA cis-element reporter, Attagene multiplex mRNA; actives raise or lower the signal. The procedure, abridged: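 Read-out: fluorescent reporter mRNA fragments resolved by capillary electrophoresis after RT-PCR. Human liver HepG2 cells carried transiently transfected cis-regulated reporter constructs; chemicals incubated 24 h; gain or loss of signal fitted relative to DMSO.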

For test [9], the target named is Hypoxia-inducible factor 1-alpha (Homo sapiens) (UniProt Q16665). Briefly: ATG_HIF1a_CIS: Attagene CIS-FACTORIAL HepG2 Assay for human Hypoxia Inducible Factor 1 (HIF1A) (AID 2282951). Particulars: HepG2 Attagene cis-factorial HIF1a reporter transcription; actives raise or lower the signal. The method, boiled down: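 After 24 h chemical exposure of reporter-transfected HepG2 cells, reporter cDNA was PCR-amplified, labelled by 6-FAM primer extension (2 min 95 C, 20 s 68 C, 10 min 72 C), HpaI-cut (2 h, 37 C) and analysed by CE.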
Chain of Hypoxia-inducible factor 1-alpha (Homo sapiens) (Q16665 whole entry, looked up): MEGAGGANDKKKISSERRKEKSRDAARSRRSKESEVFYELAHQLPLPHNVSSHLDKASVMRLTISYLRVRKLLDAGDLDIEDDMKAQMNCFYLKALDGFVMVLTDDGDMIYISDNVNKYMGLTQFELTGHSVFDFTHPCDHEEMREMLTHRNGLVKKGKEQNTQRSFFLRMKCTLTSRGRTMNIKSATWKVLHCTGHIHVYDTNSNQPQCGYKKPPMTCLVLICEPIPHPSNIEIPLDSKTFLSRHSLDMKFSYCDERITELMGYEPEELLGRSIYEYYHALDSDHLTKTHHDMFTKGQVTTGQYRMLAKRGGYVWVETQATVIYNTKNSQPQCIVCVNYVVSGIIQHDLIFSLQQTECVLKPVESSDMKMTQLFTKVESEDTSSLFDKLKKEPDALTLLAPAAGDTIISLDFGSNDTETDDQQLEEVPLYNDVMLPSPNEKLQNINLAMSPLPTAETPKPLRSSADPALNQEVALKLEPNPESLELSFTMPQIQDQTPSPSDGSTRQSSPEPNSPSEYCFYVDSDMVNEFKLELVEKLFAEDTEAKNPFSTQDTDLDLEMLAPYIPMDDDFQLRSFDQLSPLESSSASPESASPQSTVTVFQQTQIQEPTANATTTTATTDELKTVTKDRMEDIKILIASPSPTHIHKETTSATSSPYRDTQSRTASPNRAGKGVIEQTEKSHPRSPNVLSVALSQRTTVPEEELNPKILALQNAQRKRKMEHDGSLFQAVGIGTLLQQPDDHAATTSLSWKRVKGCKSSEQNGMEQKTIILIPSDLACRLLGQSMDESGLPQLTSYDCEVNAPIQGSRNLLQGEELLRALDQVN

For test [10], the target named is Hepatocyte nuclear factor 6 (Homo sapiens) (UniProt Q9UBC0). Briefly: ATG_HNF6_CIS: Attagene CIS-FACTORIAL HepG2 Assay for human Hepatocyte Nuclear Factor 6 (HNF6) (AID 2282952). Particulars: HepG2 Attagene cis-factorial HNF6 reporter transcription; actives raise or lower the signal. The method, boiled down:
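First, HepG2 cells were transfected with the multiplexed cis reporter library and dosed with chemical for 24 h. Next, RNA was reverse-transcribed, PCR-amplified and fluorescently labelled. Finally, HpaI-digested fragments were read by capillary electrophoresis.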

In test [11] the target is Heat shock factor protein 1 (Homo sapiens) (UniProt Q00613). Briefly: ATG_HSE_CIS: Attagene CIS-FACTORIAL HepG2 Assay for human Heat Shock Transcription Factor 1 (HSE) (AID 2282953). The conditions noted are these: HepG2 HSE cis-reporter, Attagene RNA transcription; actives raise or lower the signal. The procedure, abridged:
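Read-out: fluorescence of reporter-specific RT-PCR fragments separated by capillary electrophoresis. HepG2 carrying transfected cis-element reporter units; 24 h dosing; activity fitted in both directions relative to DMSO baseline.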

Test [12] is described as follows: ATG_MRE_CIS: Attagene CIS-FACTORIAL HepG2 Assay for human Metal Responsive Element (MRE) (AID 2282954). The conditions noted are these: HepG2 MRE cis-reporter transcription, Attagene multiplex; actives raise or lower the signal. The method, boiled down:
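RT-PCR/capillary electrophoresis readout of reporter mRNA, 24 h post-dosing, in HepG2 cells transfected with multiplexed cis-regulated reporter constructs. Gain or loss of signal fitted bidirectionally against DMSO baseline.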

Test [13] is described as follows: ATG_VDRE_CIS: Attagene CIS-FACTORIAL HepG2 Assay for human Vitamin D Receptor Element (VDRE) (AID 2282968). Particulars: HepG2 VDRE cis-reporter transcription, actives raise or lower the signal. The method, boiled down: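 Transient MRTU transfection of HepG2, 24 h compound exposure. Readout: reporter transcripts via RT-PCR and capillary electrophoresis, fluorescence. Bidirectional fit vs DMSO.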

The nature of test [14]: ATG_NF_kB_CIS: Attagene CIS-FACTORIAL HepG2 Assay for human Nuclear Factor Kappa B (NF-kB) (AID 2282991). The conditions noted are these: HepG2 Attagene cis-factorial NF-kB reporter mRNA; actives raise or lower the signal. The procedure, abridged: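 Fluorescence of labelled RT-PCR products separated by capillary electrophoresis gives reporter mRNA levels from transfected HepG2 cells exposed 24 h; values are fitted in both directions relative to DMSO.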

A short description of test [15]: ATG_NRF2_ARE_CIS: Attagene CIS-FACTORIAL HepG2 Assay for human Nuclear Factor Erythroid 2 Related Factor 2 (NFR2) response to Antioxidant Response Elements (ARE) (AID 2282992). Particulars: HepG2 Attagene ARE/NRF2 reporter, transcription factor activity; actives raise or lower the signal. The method, boiled down:
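Readout: reporter mRNA quantified by RT-PCR plus FAM-labelled primer extension, HpaI digestion and capillary electrophoresis, 24 h after dosing transfected HepG2 cells. Gain or loss of signal is fitted bidirectionally against DMSO baseline.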

The target in test [16] is Cellular tumor antigen p53 (Homo sapiens) (UniProt P04637). Briefly: ATG_p53_CIS: Attagene CIS-FACTORIAL HepG2 Assay for human p53 Transcription Factor (AID 2282994). Particulars: HepG2 p53 cis-element reporter, Attagene mRNA; actives raise or lower the signal. The method, boiled down: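 Read-out: reporter mRNA by RT-PCR plus capillary electrophoresis with fluorescence detection. Human HepG2 liver cells carried transfected multi-reporter cis-element constructs, dosed 24 h. Gain or loss of signal fitted bidirectionally against DMSO control.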
Chain of Cellular tumor antigen p53 (Homo sapiens) (P04637 whole entry, looked up): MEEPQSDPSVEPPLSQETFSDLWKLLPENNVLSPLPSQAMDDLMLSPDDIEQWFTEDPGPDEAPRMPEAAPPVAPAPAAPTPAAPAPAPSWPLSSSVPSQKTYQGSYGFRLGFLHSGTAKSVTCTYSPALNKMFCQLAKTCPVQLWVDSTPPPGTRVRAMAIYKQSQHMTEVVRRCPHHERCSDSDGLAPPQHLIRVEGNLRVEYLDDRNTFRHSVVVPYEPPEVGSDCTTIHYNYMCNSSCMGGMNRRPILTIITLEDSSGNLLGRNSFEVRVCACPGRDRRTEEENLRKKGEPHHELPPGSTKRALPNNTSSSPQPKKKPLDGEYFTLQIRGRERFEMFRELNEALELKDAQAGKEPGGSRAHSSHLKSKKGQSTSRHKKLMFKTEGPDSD

Test [17] concerns the target Paired box protein Pax-6 (Homo sapiens) (UniProt P26367). Briefly: ATG_Pax6_CIS: Attagene CIS-FACTORIAL HepG2 Assay for human Paired Box 6 (PAX6) (AID 2282956). Particulars: HepG2 CIS-FACTORIAL PAX6 reporter transcription, RNA readout; actives raise or lower the signal. The procedure, abridged: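 Readout: reporter transcript fluorescence after RT-PCR and capillary electrophoresis. Cells: HepG2, transiently transfected with cis-regulated MRTUs. Exposure 24 h. Gain or loss of signal fitted bidirectionally relative to DMSO.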

Test [18] is described as follows: ATG_SREBP_CIS: Attagene CIS-FACTORIAL HepG2 Assay for human Sterol Regulatory Element Binding (SREBP) (AID 2282962). Particulars: HepG2 Attagene cis-factorial SREBP reporter, mRNA; actives raise or lower the signal. The method, boiled down:
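Readout: fluorescent reporter-transcript peaks resolved by capillary electrophoresis after RT-PCR. Cells were human HepG2 carrying transfected cis-promoter reporter constructs, dosed for 24 h. Gain or loss of signal was fitted against DMSO controls.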

The nature of test [19]: ATG_XTT_Cytotoxicity: Cytotoxicity Assessment in the Attagene TRANS-FACTORIAL HepG2 Assay (AID 2283584; active = hit-call score of the fitted dose curve at least 0.9, where 1 is the maximum). The procedure, abridged:
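HepG2 cells transiently transfected with GAL4-UAS multiple reporter units, dosed 24 h; cytotoxicity read by XTT as loss of signal versus DMSO baseline.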

Test [20] in a line: ATG_Ets_CIS: Attagene CIS-FACTORIAL HepG2 Assay for human Erythroblast Transformation Specific (ETS) (AID 2282941). The conditions noted are these: HepG2 ETS cis-reporter transcription, actives raise or lower the signal. The method, boiled down: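 RT-PCR/capillary electrophoresis fluorescence read-out of reporter mRNA; HepG2 transient multi-reporter transfection; 24 h compound exposure; gain or loss of signal fitted bidirectionally relative to DMSO.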

Chain of Heat shock factor protein 1 (Homo sapiens) (Q00613 whole entry, looked up, the tested form may be a part): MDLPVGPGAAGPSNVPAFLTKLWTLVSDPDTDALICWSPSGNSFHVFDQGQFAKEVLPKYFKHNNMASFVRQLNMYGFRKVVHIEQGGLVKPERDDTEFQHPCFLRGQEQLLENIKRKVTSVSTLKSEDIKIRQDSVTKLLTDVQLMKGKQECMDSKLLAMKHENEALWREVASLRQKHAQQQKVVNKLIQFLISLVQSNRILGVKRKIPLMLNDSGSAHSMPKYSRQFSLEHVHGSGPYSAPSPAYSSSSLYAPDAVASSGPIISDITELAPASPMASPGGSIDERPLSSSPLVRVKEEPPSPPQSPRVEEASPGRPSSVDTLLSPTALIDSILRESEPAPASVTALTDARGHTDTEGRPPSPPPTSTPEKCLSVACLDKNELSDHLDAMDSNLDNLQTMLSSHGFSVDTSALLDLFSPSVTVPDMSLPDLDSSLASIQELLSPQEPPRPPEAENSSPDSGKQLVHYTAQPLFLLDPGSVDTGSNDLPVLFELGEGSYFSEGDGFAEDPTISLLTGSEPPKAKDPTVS
Chain of Hepatocyte nuclear factor 3-beta (Homo sapiens) (Q9Y261 whole entry, looked up): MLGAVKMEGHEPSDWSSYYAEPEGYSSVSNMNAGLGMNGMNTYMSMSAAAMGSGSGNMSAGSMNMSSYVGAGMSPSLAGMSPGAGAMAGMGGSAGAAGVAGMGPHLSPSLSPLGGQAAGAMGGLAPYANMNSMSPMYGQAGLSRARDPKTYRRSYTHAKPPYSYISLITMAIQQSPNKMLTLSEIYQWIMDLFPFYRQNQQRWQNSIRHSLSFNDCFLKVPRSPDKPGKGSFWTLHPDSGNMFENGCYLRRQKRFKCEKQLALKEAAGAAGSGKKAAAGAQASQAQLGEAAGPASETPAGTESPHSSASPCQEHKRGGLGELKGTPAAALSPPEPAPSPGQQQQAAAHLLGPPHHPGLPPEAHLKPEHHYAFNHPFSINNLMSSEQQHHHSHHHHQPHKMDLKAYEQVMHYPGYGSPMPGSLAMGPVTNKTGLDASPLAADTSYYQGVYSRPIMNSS
Chain of Hepatocyte nuclear factor 6 (Homo sapiens) (Q9UBC0 whole entry, looked up, the tested form may be a part): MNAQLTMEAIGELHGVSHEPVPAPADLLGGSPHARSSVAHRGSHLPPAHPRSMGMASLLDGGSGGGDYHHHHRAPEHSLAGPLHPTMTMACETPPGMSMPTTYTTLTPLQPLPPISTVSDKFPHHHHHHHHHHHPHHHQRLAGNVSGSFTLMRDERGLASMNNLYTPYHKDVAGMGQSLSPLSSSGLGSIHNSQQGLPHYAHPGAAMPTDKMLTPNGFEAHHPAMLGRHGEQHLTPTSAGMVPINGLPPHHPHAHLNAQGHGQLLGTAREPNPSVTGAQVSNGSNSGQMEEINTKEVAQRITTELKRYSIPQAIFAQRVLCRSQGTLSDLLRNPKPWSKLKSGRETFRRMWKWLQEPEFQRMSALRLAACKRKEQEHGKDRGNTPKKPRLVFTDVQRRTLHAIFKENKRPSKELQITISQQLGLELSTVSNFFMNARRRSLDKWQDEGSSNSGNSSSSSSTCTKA
Chain of Aryl hydrocarbon receptor (Homo sapiens) (P35869 whole entry, looked up): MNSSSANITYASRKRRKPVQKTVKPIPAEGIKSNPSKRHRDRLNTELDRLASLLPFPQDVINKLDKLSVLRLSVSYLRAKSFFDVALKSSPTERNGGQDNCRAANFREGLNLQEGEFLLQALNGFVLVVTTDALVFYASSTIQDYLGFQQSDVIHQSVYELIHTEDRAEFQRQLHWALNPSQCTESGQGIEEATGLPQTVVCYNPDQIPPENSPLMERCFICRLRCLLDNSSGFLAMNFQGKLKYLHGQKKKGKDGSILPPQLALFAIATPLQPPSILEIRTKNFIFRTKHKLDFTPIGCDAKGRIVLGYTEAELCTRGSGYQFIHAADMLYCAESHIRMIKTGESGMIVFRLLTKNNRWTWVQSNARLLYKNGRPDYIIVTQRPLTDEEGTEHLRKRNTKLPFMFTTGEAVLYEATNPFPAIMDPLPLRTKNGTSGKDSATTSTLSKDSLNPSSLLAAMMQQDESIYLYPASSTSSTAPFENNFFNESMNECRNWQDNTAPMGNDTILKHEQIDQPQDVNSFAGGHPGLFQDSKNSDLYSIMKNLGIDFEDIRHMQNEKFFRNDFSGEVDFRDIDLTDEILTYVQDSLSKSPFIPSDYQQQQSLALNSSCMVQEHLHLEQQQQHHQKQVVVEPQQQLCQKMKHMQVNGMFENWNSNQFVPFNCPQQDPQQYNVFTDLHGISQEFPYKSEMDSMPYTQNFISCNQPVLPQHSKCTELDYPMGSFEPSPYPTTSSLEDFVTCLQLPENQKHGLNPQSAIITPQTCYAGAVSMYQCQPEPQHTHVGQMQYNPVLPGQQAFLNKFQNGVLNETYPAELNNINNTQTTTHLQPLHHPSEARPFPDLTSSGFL
Chain of Paired box protein Pax-6 (Homo sapiens) (P26367 whole entry, looked up): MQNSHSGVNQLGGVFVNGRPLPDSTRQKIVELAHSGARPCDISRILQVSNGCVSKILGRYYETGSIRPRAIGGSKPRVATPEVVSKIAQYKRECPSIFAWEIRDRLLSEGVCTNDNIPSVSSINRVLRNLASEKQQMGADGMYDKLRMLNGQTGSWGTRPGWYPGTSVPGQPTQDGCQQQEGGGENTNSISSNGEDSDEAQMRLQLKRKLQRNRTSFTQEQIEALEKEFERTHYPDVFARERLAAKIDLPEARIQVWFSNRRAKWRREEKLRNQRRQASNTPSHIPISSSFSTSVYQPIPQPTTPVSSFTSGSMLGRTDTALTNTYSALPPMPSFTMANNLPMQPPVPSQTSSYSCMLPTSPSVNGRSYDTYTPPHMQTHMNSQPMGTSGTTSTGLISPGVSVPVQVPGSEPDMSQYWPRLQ

By AC50 is commonly meant the midpoint of the concentration-response curve, whichever way the signal moves. As to `CNC(=O)Oc1cc(C)c(SC)c(C)c1`, the outcome in [1], in test [3], in [4], in test [5], in test [6] and in test [7] was inactive. The call in test [8], in test [9], in test [10], in [11], in test [14] and in [15] was inactive. In addition, the outcome in test [16] was inactive. Further, the AC50 is 17.4 µM (active) in [2], 74.2 µM (active) in [12] and 51.8 µM (active) in test [13].
As for `CC1(C)[C@H](C(=O)O[C@H](C#N)c2cccc(Oc3ccccc3)c2)[C@@H]1C=C(Br)Br`, the result in test [1], in test [2], in test [3], in test [4], in [5] and in test [7] was inactive. For the same molecule, the call in [9], in [10], in [11], in test [12], in [17] and in [18] was inactive. Further, the call in test [14], in [15], in [16] and in test [19] was inactive.
As for `O=[N+]([O-])c1ccc(Cl)cc1`, the outcome in test [1], in test [2], in test [3], in test [4], in test [5] and in test [20] was inactive. For the same molecule, the outcome in test [6], in test [7], in test [9], in [10], in [11] and in [12] was inactive. The molecule was called inactive in test [17], in test [18], in test [13], in test [14], in test [15] and in [16]. For the same molecule, in test [19], the molecule was classed as inactive.
With `CCc1cc(C)cc(CC)c1-c1c(OC(=O)C(C)(C)C)n2n(c1=O)CCOCC2`, the outcome in test [1], in test [2], in test [3], in test [4], in test [5] and in test [20] was inactive. In addition, the result in test [6], in [8], in test [9], in test [10], in [11] and in [12] was inactive. The result in test [18], in test [13], in [14], in test [15] and in test [16] was inactive.
